PubChem BioAssay AID624122 (National Center for Advancing Translational Sciences (NCATS), 2012)
Calls of active or inactive are those of the source.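 Rule for the calls: active = a dissociation constant for apoferritin binding could be measured by titration calorimetry; inconclusive = binding seen but dissociation constant not obtainable; inactive = no binding seen.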

Target: Ferritin light chain (Equus caballus) (UniProt P02791)
Assay: Isothermal Titration Calorimetry Based Assay for Measurement of Binding Affinity to Apoferritin
Settings: horse apoferritin
From the text: Anesthetic development has remained a largely empirical process. There are growing concerns about the cognitive effects of known general anesthetics and acceleration of the onset of neurodegenerative disease. The compounds' toxicity and multiple specific binding targets in the mammalian brain [4] has made them less attractive as drug leads. This isothermal titration calorimetry (ITC) assay is used to provide Kd binding affinity measurements for apoferritin, which is used here as a surrogate system to identify compounds with potential anesthetic properties. References: [1] S.L. Bianchi, T. Tran, C. Liu, S. Lin, Y. Li, J.M. Keller, R.G. Eckenhoff, and M.F. Eckenhoff, Brain and behavior changes in 12-month-old Tg2576 and nontransgenic mice exposed to anesthetics. Neurobiol Aging 29 (2008) 1002-10. Z. Xie, Y. Dong, U. Maeda, R.D. Moir, W. Xia, D.J. Culley, G. Crosby, and R.E. Tanzi, The inhalation anesthetic isoflurane induces a vicious cycle of apoptosis and amyloid beta-protein accumulation. J Neurosci 27 (2007) 1247-54. […]
In order to further triage primary hits identified from qHTS screen (AID 485281), ITC was utilized to evaluate direct binding signatures between filtered compounds and apoferritin and provide a complete thermodynamic characterization of selected compounds. […] Concentrations were then determined using absorption spectroscopy based on standards prepared in organic solvents. […]

Sequence of Ferritin light chain (Equus caballus) (P02791 2-175 limits assumed): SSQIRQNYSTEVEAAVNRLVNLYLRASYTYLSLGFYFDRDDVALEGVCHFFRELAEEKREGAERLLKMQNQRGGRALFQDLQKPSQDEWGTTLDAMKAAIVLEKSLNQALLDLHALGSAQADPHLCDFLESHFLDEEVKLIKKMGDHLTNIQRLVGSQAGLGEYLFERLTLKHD

Row | Structure (SMILES) | Kd
1 | Cc1ccc(-c2ccc(=O)n(CC(=O)NCCc3ccccc3)n2)cc1 | 8.2 µM (active)
2 | COc1ccc(-c2ccc(=O)n(CC(=O)NCc3ccco3)n2)cc1 | 4.2 µM (active)
